# Screens deposited in PubChem by The Scripps Research Institute Molecular Screening Center.
# Sampled rows, rich in hits. Any-hit rate of the full collection: about 4.1%.
# LEDGF integ inh – blocks HIV-1 LEDGF/p75-dependent DNA integration; 370,000 tested, 0.64% active; AID 743269; TR-FRET IN-LEDGF/p75 DNA integration, Eu/Cy5; inhibition, % at 3.7 µM;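 active = inhibition above the screen-wide mean plus 3 SD, cut at about 13% in these data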;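 also: signal is the Cy5 over europium emission ratio at 671 and 618 nm; 0% = plate median of compound wells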
# rCAG binder – binds r(CAG) RNA repeats; 370,000 tested, 1.3% active; r(CAG) RNA repeat, TO-PRO-1 dye displacement fluorescence; AID 651821; inhibition, % at 3 µM;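 active = inhibition above the plate cutoff, the mean of all test compounds on that plate plus 3 SD, cut at about 35% in these data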;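 also: 0% = DMSO alone and 100% = 100 µM mitoxantrone as full dye displacement; higher means more dye released from RNA so lower well fluorescence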
# PRMT1 FP inh – PRMT1 (human) inhibition, primary screen; Q99873; recombinant PRMT1, activity-based probe fluorescence polarization; inhibition, % at 2.79 µM; 370,000 tested, 1.3% active;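 active = inhibition above about 21% made by adding two undisclosed values, limit read from the data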
# Target sequence (Q99873 whole entry, looked up): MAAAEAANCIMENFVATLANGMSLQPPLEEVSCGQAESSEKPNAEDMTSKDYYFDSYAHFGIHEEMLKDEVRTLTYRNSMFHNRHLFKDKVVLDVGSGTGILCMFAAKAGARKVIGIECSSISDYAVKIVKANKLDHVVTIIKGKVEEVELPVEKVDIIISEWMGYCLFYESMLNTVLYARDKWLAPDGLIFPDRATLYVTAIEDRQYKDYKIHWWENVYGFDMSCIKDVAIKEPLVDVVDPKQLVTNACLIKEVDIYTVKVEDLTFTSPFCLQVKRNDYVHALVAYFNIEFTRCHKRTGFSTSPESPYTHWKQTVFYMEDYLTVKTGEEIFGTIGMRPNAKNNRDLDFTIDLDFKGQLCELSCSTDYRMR
# ABHD5 PLIN5 PPI – ABHD5-PLIN5 protein interaction inhibition; Q00G26+Q8WTS1; 360,000 tested, 0.78% active; inhibition, % at 4 µM; Split G. princeps luciferase complementation, luminescence, 4 h;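 active = inhibition above the mean inhibition across every tested compound plus 3 SD, cut at about 22% in these data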;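 also: 0% = DMSO only wells and the 100% control is not disclosed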
# UHRF1 binding – blocks human UHRF1 binding to methylated DNA; inhibition, % at 4.4 µM; 370,000 tested, 0.75% active; AID 687016; UHRF1 binding to methylated oligo, TR-FRET; in the data active = inhibition above about 21%;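 also: UHRF1 SRA domain binding a hemimethylated CpG hairpin DNA probe; 0% = median of test compound wells and 100% = reference inhibitor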
# MBD2 inh – blocks human MBD2 binding to methylated DNA. inhibition, % at 4.4 µM. 370,000 tested, 0.31% active. Q9UBB5. AID 686964. TR-FRET, MBD2 binding to methylated oligonucleotide; in the data active = inhibition above about 13%
# The depositor's hits bear a star; i = inactive; / = no result shown; + = active, no number.
SMILES,LEDGF integ inh,rCAG binder,PRMT1 FP inh,ABHD5 PLIN5 PPI,UHRF1 binding,MBD2 inh
COc1ccc(-c2nnc(SCC(=O)NN=C(C)c3cccc4ccccc34)n2-c2ccc(C)cc2)cc1,1,6,-4,/,-2,-4
Cc1ccc(-n2c3c(c(=O)[nH]c2=O)C(NS(=O)(=O)c2ccc(Cl)cc2)(C(F)(F)F)C(=O)N3)cc1 (configuration not stated),2,0,-5,-6,28*,4
COC(=O)c1cc2c(c3c4cc(F)ccc4n(S(=O)(=O)c4cccc(C)c4)c13)C(=O)N(c1ccc(OC)cc1)C2,-1,16,0,/,0,-2
COc1ccc(CCNCC(=O)Nc2c(C)cc(C)cc2C)cc1OC,0,-8,0,-2,21*,4
COC(=O)c1ccccc1-c1c2ccc(=N)cc-2oc2cc(N)ccc12,1,-72,+,-1,i,-436
CC1CN2C(c3ccc([N+](=O)[O-])cc3)=CSC2=N1 (configuration not stated),0,-1,22*,-8,-3,2
Cn1nnnc1SCC1=C(C(=O)O)N2C(=O)C(NC(=O)Cn3nc(C(F)F)cc3C3CC3)C2SC1 (configuration not stated),-1,9,24*,10,0,6
Oc1cccc(/C=N/N(Cc2ccccc2)c2ccccc2)c1,3,15,1,-15,-2,1
CCOC(=O)C1CCN(Cc2c(O)ccc3ccccc23)CC1,1,-1,6,0,0,2
CCOC(=O)C1=C(O)/C(=C/c2cn(CC(=O)N3CCCC3)c3ccccc23)SC1=Nc1ccccc1,/,/,/,3,/,/
Cc1cc(C(=O)Nc2ccc(S(=O)(=O)Nc3onc(C)c3C)cc2)c(C)o1,3,11,1,-1,5,3
CN(C)C=Nc1nc2c(Br)ccc(Br)c2cc1C(=O)NCC(C)(C)C,1,2,0,/,-2,1
COc1cc2c(c(OC3OC(CO)C(O)C(O)C3O)c1)C(=O)CC(c1ccc(O)cc1)O2 (configuration not stated),-2,-5,-4,/,-2,-4
Cc1c(N)c(C(C)(C)C)cc(C(C)(C)C)c1[N+](=O)[O-],2,-5,-3,-14,-4,-4
COc1ccc(C(=O)OCCN2CCN(C3CN(Cc4cn(Cc5cccc(F)c5)nn4)S(=O)(=O)C3)CC2)cc1OC (configuration not stated),-1,5,3,/,12,2
O=C(COC(=O)/C=C/C(=O)N1CCN(c2ccccc2)CC1)NCc1ccc(F)cc1,-4,-4,-4,0,64*,-2
CCCN1C(=O)c2n[nH]c(C(C)C)c2C1c1cccc(C(F)(F)F)c1 (configuration not stated),0,-1,-4,/,-2,-3
COC(=O)[C@]12C[C@H](CC(=O)N3CCCC3)C(=O)N(Cc3ccco3)C1=C[C@H](C(C)(C)C)O[C@@H]2C,1,-2,4,/,1,-1
COc1ccc(-n2cnnc2SCC(=O)Nc2cccnc2Cl)cc1,3,-2,0,-4,21*,-1
COc1ccccc1/C=C/C=N/n1c(C)nnc1C,3,-3,-6,6,68*,1
N#CCC[C@@H]1CC[C@]2(CCCN(S(=O)(=O)c3ccccc3)C2)O1,6,3,-1,/,2,8
Nn1c(SCC(=O)NC2CCCCC2)nnc1-c1n[nH]c2c1CCC2,3,4,7,/,7,0
Cc1ccc2nc(-c3ccc(CN4CCC5(CC4)CNc4ccccc45)cc3)c(-c3ccccc3)nc2c1,4,12,-4,/,0,-7
Cc1cc(NS(=O)(=O)c2ccc(NC(=O)CSc3nnc(-c4ccncc4)n3-c3ccccc3)cc2)nc(C)n1,-2,10,-1,/,-1,-3
CSc1ccc(/C=C/C(=O)c2ccc(NC(=O)C(C)C)cc2)cc1,-3,13,1,23*,0,-1
SMILES,LEDGF integ inh,rCAG binder,PRMT1 FP inh,ABHD5 PLIN5 PPI,UHRF1 binding,MBD2 inh
CC1CCN(C(=S)c2ccc3c(c2)OCO3)CC1,2,-4,-2,1,61*,0
COc1ccc(-n2nc(C(=O)NCc3ccco3)c3c4ccccc4n(C)c3c2=O)cc1,-4,6,3,0,31*,-2
O=C(CNC(=O)c1ccc(Br)cc1)NCC(=O)OCC(=O)c1ccc([N+](=O)[O-])cc1,4,-1,23*,-12,-2,-2
Cc1ccccc1CN1CCCCC(NC(=O)C2CCCC2)C1=O (configuration not stated),2,0,2,/,-2,3
CC(C)Cn1c(N)c(C(=O)CSc2nnc(-c3ccco3)n2C)c(=O)n(C)c1=O,0,2,-3,-4,33*,-1
Cc1ccc(/C=C/C(=O)Nc2ccc(S(=O)(=O)Nc3onc(C)c3C)cc2)cc1,4,68*,-1,4,0,0
C=CCc1cccc(/C=N/c2ncccc2O)c1O,0,3,22*,-28,-8,-5
Oc1ccc(N=Cc2ccc(-c3cccs3)s2)cc1,47*,22,38*,-10,11,-5
COC(=O)[C@]12C[C@H](CC(=O)N3CCCC3)C(=O)N(Cc3ccccc3)C1=C[C@H](C(C)C)O[C@@H]2C1CC1,3,-1,-2,/,1,0
Cc1nnc(SCC2=C(C(=O)O)N3C(=O)C(NC(=O)Cc4ccccc4)C3SC2)s1 (configuration not stated),-4,19,25*,1,1,2
Cc1ccc2nc(-c3ccc(F)cc3)c(Cc3ccccc3C(F)(F)F)n2c1,0,12,1,-9,22*,8
O=C(NC1CCCC1)c1nc(-c2ccco2)oc1-c1ccccc1,8,35*,2,-9,-2,-2
CCCCn1nnnc1C(CC)N1CCN(C/C=C/c2ccccc2)CC1 (configuration not stated),3,0,4,13,22*,10
C[C@@H]1COc2cc(NCCCN3CCOCC3)ccc2S(=O)(=O)N1,-3,1,-3,/,18,4
CS(=O)(=O)c1sc(C#N)c2c1C(=O)CC(c1ccccc1)C2 (configuration not stated),-1,-2,19,57*,-4,3
CC(=O)O[C@H]1C=C[C@@H](C#Cc2ccc(C(C)(C)C)cc2)O[C@@H]1COC(=O)Nc1ccccc1,4,9,7,/,6,5
O=C(NN1C(=O)/C(=C\c2cccnc2)SC1=S)C(c1ccccc1)c1ccccc1,-6,29,14,6,-5,3
Cn1c(SCC(=O)Nc2sccc2C#N)nnc1C1CC1,1,9,-2,-12,27*,1
